LmPK inhibitor = blocks Leishmania mexicana pyruvate kinase activity | Q27686 | purified LmPK, Kinase-Glo ATP luminescence, 1 h | AID 1721 | 0.37% of 290,000 active | Potency, µM (highest dose often 57.5 µM), actives largely listed as inhibitors
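0.1 nM LmPK, 0.5 mM PEP, 0.1 mM ADP; 50 mM imidazole pH 7.2, 7 mM MgCl2, 50 mM KCl; 1 h RT. Kinase-Glo luminescence readout, normalized to no-enzyme (full inhibition) and uninhibited wells.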
Giardia FBPA inh = blocks Giardia fructose-bisphosphate aldolase activity; Potency, µM (doses to about 59.6 µM), hits mostly inhibitors; 0.71% of 290,000 active; AID 2451; purified Giardia FBPA; also: nearly all actives have a fitted effect of over 55% in size
Target sequence (A8B2U2 whole entry, looked up): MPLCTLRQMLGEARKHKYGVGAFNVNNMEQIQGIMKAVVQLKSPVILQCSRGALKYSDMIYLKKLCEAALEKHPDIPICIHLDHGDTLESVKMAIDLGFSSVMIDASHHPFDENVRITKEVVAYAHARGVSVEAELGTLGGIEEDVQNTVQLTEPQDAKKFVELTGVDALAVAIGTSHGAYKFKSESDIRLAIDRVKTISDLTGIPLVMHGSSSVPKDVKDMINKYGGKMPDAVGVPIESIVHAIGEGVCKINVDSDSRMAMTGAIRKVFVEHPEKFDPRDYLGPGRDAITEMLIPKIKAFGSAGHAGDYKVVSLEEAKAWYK
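Giardia FBPA (40 nM reagent) was preincubated 10 min at RT with compound (up to 57.5 uM final), then substrate plus GAPDH/TPI/NAD/arsenate coupling system with diaphorase/resazurin was added; resorufin fluorescence (525/598 nm) was read after 20 min.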
AmpC inh no detg = blocks E. coli AmpC beta-lactamase in detergent-free assay | P00811 | AmpC nitrocefin hydrolysis, absorbance 480 nm, 0.0001% Triton | Potency, µM (top dose mostly 57.1 µM), actives largely listed as inhibitors | 0.52% of 330,000 active | AID 485341; also: nearly all actives have a fitted effect of over 20% in size
Target sequence (P00811 whole entry, looked up): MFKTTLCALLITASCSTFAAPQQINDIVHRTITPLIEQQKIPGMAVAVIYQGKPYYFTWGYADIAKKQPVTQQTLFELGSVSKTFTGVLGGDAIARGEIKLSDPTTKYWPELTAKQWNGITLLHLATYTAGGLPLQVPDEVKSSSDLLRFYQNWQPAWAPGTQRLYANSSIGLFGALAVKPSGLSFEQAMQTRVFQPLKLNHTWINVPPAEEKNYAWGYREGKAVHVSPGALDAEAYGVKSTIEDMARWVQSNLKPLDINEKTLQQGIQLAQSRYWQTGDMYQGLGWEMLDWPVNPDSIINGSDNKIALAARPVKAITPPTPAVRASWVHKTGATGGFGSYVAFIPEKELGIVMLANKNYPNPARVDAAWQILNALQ
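AmpC (5.3 nM in the dispensed reagent) in 20 mM phosphate pH 7.0 with 0.01% (detergent screen) or 0.0001% Triton X-100 was preincubated with compounds for 15 min at room temperature. Nitrocefin was then added from an 800 uM solution, and hydrolysis was followed at 480 nm.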
AmpC inh detg = AmpC beta-lactamase inhibition with detergent present. P00811. AmpC hydrolysis of nitrocefin, absorbance 480 nm, 0.01% Triton. Potency, µM (doses to about 114 µM), hits mostly inhibitors. 0.041% of 370,000 active. AID 485294; also: nearly all actives have a fitted effect of over 25% in size
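20 mM phosphate pH 7.0 + 0.01% (detergent screen) or 0.0001% Triton X-100; 5.3 nM AmpC reagent; cpd preinc 15 min RT; nitrocefin (800 uM stock) to start; A480 q20 s × 4 min; Activity was normalised to no-enzyme and no-compound control wells.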
AMA1 RON2 block = inhibitors of Plasmodium falciparum AMA1-RON2 interaction. 0.2% of 360,000 active. AID 720542. Potency, µM (titrated, usually from 58.2 µM), usual class: inhibitors. AlphaScreen AMA1-biotinylated RON2 peptide binding; also: nearly all actives have a fitted effect of over 45% in size
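AMA1 (3D7) with his tag at 25 nM final met compounds first, then biotinylated RON2 peptide at 25 nM; detection used donor plus acceptor beads, 10 µg/mL apiece, read by AlphaScreen after 30 min at room temperature.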
Large screens that a line does not name were inactive; ! = not active in a repeat. Most compounds without a hit are left out; they make up all but 1.3% or so of the library. Calls follow the shape of the dose curve; as a rule, active = well fitted curve in the direction sought with a large enough effect; inconclusive = small, poorly fitted or top-dose-only effect, or another doubt; inactive = no such curve, though single readings can be large; an effect the other way counts as inactive or inconclusive.

COc1ccc2ccc(OC)c(/C=N/NC(=O)c3cc4ccccc4o3)c2c1	none (no result: LmPK inhibitor, Giardia FBPA inh, AmpC inh no detg, AmpC inh detg)
Cc1ccc(C(=O)/C=C/Nc2cccc(O)c2)cc1	LmPK inhibitor inconclusive, AmpC inh no detg inconclusive
Cc1ccc(-c2nc(-c3ccccn3)no2)cc1[N+](=O)[O-]	LmPK inhibitor 14µM
O=C(N/N=C/c1cccs1)c1n[nH]c2c1CCCC2	LmPK inhibitor 14.1µM
O=C(NC(=S)Nc1ccccc1N1CCCCC1)c1ccco1	AmpC inh detg inconclusive
O=C(NC(=S)Nn1cnnc1)c1ccccc1Cl	Giardia FBPA inh inconclusive
CC(/C=N/Nc1nnc(C)c(=O)[nH]1)=C\c1ccccc1	none
Oc1ccccc1-c1nc2c3ccccc3c3ccccc3c2[nH]1	Giardia FBPA inh 17.7µM
Cc1ccc([N+](=O)[O-])cc1NC(=S)NC(=O)C(C)(C)C	none
CCCCCCCCS(=O)c1sc2nc3c(cc2c1N)CCCC3 (configuration not stated)	none (no result: LmPK inhibitor, Giardia FBPA inh, AmpC inh no detg, AmpC inh detg)
O=C(Nc1cccc(-c2ccc(N3CCOCC3)nn2)c1)c1ccc(Cl)cc1	AmpC inh no detg 32µM, AmpC inh detg inconclusive (no result: LmPK inhibitor, Giardia FBPA inh)
Oc1[nH]c2ccccc2c1N=Nc1ccccn1	none (no result: LmPK inhibitor, Giardia FBPA inh, AmpC inh no detg, AmpC inh detg)
CCN(CC)C(=O)c1cccc(NC(=O)C2CCN(C(=O)c3cccs3)CC2)c1	none (no result: LmPK inhibitor, Giardia FBPA inh, AmpC inh detg)
CNC(=S)NNC(=O)CSCc1c(Cl)cccc1Cl	none
C[c-]1[c-](C)[c-](C)[c-](C)[c-]1C.[Fe].c1cc2nccc(N3CCCC3)[c-]2c1 (configuration not stated)	LmPK inhibitor 31.6µM!, Giardia FBPA inh inconclusive, AMA1 RON2 block inconclusive
O=C(NC(=S)Nc1ccccc1N1CCCC1)c1ccco1	Giardia FBPA inh 14µM
COc1cccc(COCCN2CCN(S(=O)(=O)c3ccccc3)CCC2=O)c1	none (no result: LmPK inhibitor, AmpC inh no detg, AmpC inh detg, AMA1 RON2 block)
CNC(=S)N/N=C/c1ccc(-c2ccc(Cl)c([N+](=O)[O-])c2)o1	none
C=CC(=O)Nc1cccc(Oc2ccnc3[nH]ccc23)c1	AMA1 RON2 block 25µM (no result: LmPK inhibitor, Giardia FBPA inh, AmpC inh no detg, AmpC inh detg)
COc1cccc(C2CC(c3ccc(F)cc3)Nc3nc(N)nn32)c1 (configuration not stated)	AmpC inh no detg 40µM
Cc1ccc(-c2nc(-c3ccccn3)no2)cc1	LmPK inhibitor 2.8µM
O=C(Nc1ccccc1OC(F)F)c1cccc(S(=O)(=O)N2CCCC2)c1	AmpC inh detg inconclusive
Clc1cccc(-c2nc(-c3ccccn3)no2)c1	LmPK inhibitor 10µM
Cc1ccc2nc3sc(C(=O)Nc4ccc(N5CCOCC5)cc4)c(N)c3cc2c1	AmpC inh no detg 0.35µM (no result: AMA1 RON2 block)
CC(OC(=O)c1c2c(nc3ccccc13)/C(=C\c1ccc3c(c1)OCO3)CCC2)C(=O)Nc1ccc(S(N)(=O)=O)cc1 (configuration not stated)	AmpC inh detg inconclusive
CCOc1ccc(C2C(C(N)=O)=C(C)Nc3nc(SCc4ccccc4)nn32)cc1 (configuration not stated)	none (no result: LmPK inhibitor, Giardia FBPA inh, AmpC inh no detg, AMA1 RON2 block)
CNC(=S)N1N=C(c2ccc(C)cc2)CC1c1ccc(N(C)C)cc1 (configuration not stated)	AMA1 RON2 block 28.2µM
Cc1ccc(-c2ccc(/C=N/NC(=S)Nc3ccccc3)o2)cc1[N+](=O)[O-]	AmpC inh no detg 3.5µM
Cc1ccsc1C=C1C(=O)c2ccccc2C1=O	LmPK inhibitor 14.1µM
O=C(CCN1C(=O)/C(=C/c2ccccc2Cl)SC1=S)NC1C=CS(=O)(=O)C1 (configuration not stated)	AmpC inh no detg 28µM
O=C(NNc1ccccc1[N+](=O)[O-])Nc1ccc(Cl)c(Cl)c1	AmpC inh no detg 25µM
CC1CN(CCOc2ccc(Cl)c(Cl)c2)CC(C)O1 (configuration not stated)	AMA1 RON2 block inconclusive
C=CCc1cc(OC)ccc1OCCN1CC(C)OC(C)C1 (configuration not stated)	Giardia FBPA inh inconclusive, AMA1 RON2 block 13µM
COc1cccc(C2CC(c3ccc(Cl)cc3)Nc3nc(N)nn32)c1 (configuration not stated)	none
CCOCCn1ccc2c(OCC(=O)NCc3ccc(F)cc3)cccc2c1=O	none (no result: LmPK inhibitor, Giardia FBPA inh, AmpC inh no detg, AMA1 RON2 block)
O=C(CSCc1ccccc1)NNC(=S)Nc1cccc(Cl)c1Cl	AmpC inh no detg 0.16µM, AmpC inh detg inconclusive
O=C1C(Nc2ccccc2)=C/C(=N/S(=O)(=O)c2cccs2)c2ccccc21	Giardia FBPA inh inconclusive, AmpC inh no detg 10µM, AMA1 RON2 block inconclusive
CCN(CC)S(=O)(=O)c1cc(NC(=O)C2CCN(c3ncnc4sc(C)c(C)c34)CC2)ccc1Cl	none (no result: LmPK inhibitor, Giardia FBPA inh)
COc1ccc(C(=O)/C=C/Nc2cc(C)ccn2)cc1	LmPK inhibitor 13µM
CCCOc1ccc(CNC(=O)Cn2c(=O)oc3ccccc32)cc1	AmpC inh no detg 7.9µM
Clc1ncnc2c1oc1ccccc12	AmpC inh no detg 0.282µM
C[C@H]1CNC(=O)c2c(C(=O)N[C@@H](Cc3c[nH]c4ccccc34)C(=O)OC(C)(C)C)ncn21	none (no result: LmPK inhibitor, Giardia FBPA inh, AmpC inh no detg, AmpC inh detg)
O=C(/C=C\Nc1ccccn1)c1ccccc1	LmPK inhibitor 13µM
CCCNC(=O)C1(C)CCCN(C(=O)c2cc(C)n(C(C)(C)C)n2)C1 (configuration not stated)	none (no result: LmPK inhibitor, Giardia FBPA inh, AmpC inh no detg, AmpC inh detg)
Cc1ccc(S(=O)(=O)NCCSc2nnnn2-c2ccc(Cl)c(C(=O)O)c2)cc1	none (no result: LmPK inhibitor, Giardia FBPA inh, AmpC inh no detg, AMA1 RON2 block)
CCOC(=O)C/C(C)=N/NC(=O)CN(c1ccc(Br)cc1)S(=O)(=O)c1ccccc1	AmpC inh no detg 22µM
O=C(/C=C/Nc1cccc(O)c1)c1ccccc1	LmPK inhibitor 14µM
Cc1cccc(N2C(=O)CC(Sc3nccc(C)n3)C2=O)c1 (configuration not stated)	none
CCC1CCCCN1S(=O)(=O)c1ccc(C(=O)Nc2nnc(-c3ccccc3Cl)o2)cc1 (configuration not stated)	Giardia FBPA inh inconclusive
O=C(CCN1C(=O)/C(=C/c2ccc(F)cc2)SC1=S)NC1C=CS(=O)(=O)C1 (configuration not stated)	none (no result: Giardia FBPA inh)
COc1cc(OC)c2cc(C(=O)N/N=C/c3cccc(OC)c3O)[nH]c2c1	AmpC inh no detg 0.398µM
Cc1nc2cc(NC(=O)NCc3ccco3)ccc2o1	AmpC inh no detg 0.35µM
c1ccc(-c2ccc(-c3nc(-c4ccccn4)no3)cc2)cc1	LmPK inhibitor 14µM
Cc1[nH]n(-c2ncc(-c3ccc(Cl)cc3)s2)c(=O)c1C(c1ccc(Cl)cc1)C(C#N)C#N (configuration not stated)	AmpC inh no detg 40µM

Source: PubChem BioAssay (National Center for Advancing Translational Sciences (NCATS))
